Test results reported in PubChem BioAssay (NCATS).
Records with an inconclusive call do not appear. A call without a number means that no potency is given here. A number with no mark means an inactive call. Calls of active or inactive are those of the source. The call rests on the fitted dose curve; in most records, active means well fitted cell-killing curve with a large enough effect; inconclusive means small, poorly fitted or top-dose-only effect, or effect the other way; inactive means no such curve, though single readings can be large or run the other way.

Legend:
[1] = Viability qHTS for spleen associated tyrosine kinase inhibitor (SYKi) naive MV4-11 cells (AID 1963823); further: nearly all actives have a fitted effect of over 40% in size
Procedure, shortened: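 SYKi-naive MV4-11 AML cells, 500 per well, were exposed to library compounds for 72 hr at 37 C, 5% CO2. Viability was then read by CellTiter-Glo luminescence after 10 min at room temperature.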

[2] = Viability qHTS for spleen associated tyrosine kinase inhibitor (SYKi) drug resistant MV4-11 cells (AID 1963824); further: nearly all actives have a fitted effect of over 35% in size
Procedure, shortened: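 SYK-inhibitor-resistant MV4-11 AML cells were seeded at 500 per well onto compound and cultured 72 hours (37 °C, 5% CO2). CellTiter-Glo was then added, and after 10 min at room temperature, luminescence gave viability.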
Potency means the concentration at half of the fitted maximal effect.

| SMILES | Potency [1] | Potency [2] | viability (% of control) [1] | viability, % of control [2] |
| --- | --- | --- | --- | --- |
| Cc1cc(C(=O)Nc2nc3cccc(Cl)c3n2C2CCCCN(C(=O)/C=C/CN(C)C)C2)ccn1 (stereo not drawn) | 5.17 µM (active) | 8.2 µM (active) | – | – |
| CC(C)c1ccc(NC(=O)c2cccs2)c(-c2nc3ccccc3[nH]c2=O)c1 | 8.2 µM (active) | 11.6 µM (active) | – | – |
| COc1ccccc1-c1cc(Nc2cccc(CS(N)(=O)=O)c2)ncn1 | 9.2 µM (active) | 8.2 µM (active) | – | – |
| O=C(O)c1ccc(S(=O)(=O)N(Cc2ccc(OC(F)(F)F)cc2)c2ncc(C(F)(F)F)cc2Cl)cc1 | 20.6 µM (active) | 23.1 µM (active) | – | – |
| CC(/C=C/C1(O)C(C)(C)CC(O)CC1(C)O)OC1OC(CO)C(O)C(O)C1O (stereo not drawn) | inactive | inactive | – | – |
| COC(=O)C1=COC(OC2OC(CO)C(O)C(O)C2O)C2C(C)C(OC(C)=O)C(OC(=O)c3ccccc3)C12 (stereo not drawn) | inactive | inactive | – | – |
| O=C(Nc1ccc(Cl)cc1F)c1ccccc1O | 9.2 µM (active) | 7.31 µM (active) | – | – |
| COc1cc(COC2OC(CO)C(O)C(O)C2O)cc(OC)c1O (stereo not drawn) | inactive | inactive | – | – |
| CC(=O)OC1C(CO)OC(O[C@H]2[C@H](OC(=O)[C@]34CCC(C)(C)C[C@H]3C3=CCC5[C@@]6(C)CC[C@H](O[C@@H]7O[C@H](C(=O)O)[C@@H](O)[C@H](O[C@@H]8OC[C@@H](O)[C@H](O)[C@H]8O)[C@H]7O[C@@H]7O[C@H](CO)[C@H](O)[C@H](O)[C@H]7O)[C@@](C)(C=O)C6CC[C@@]5(C)[C@]3(C)C[C@H]4O)O[C@H](C)[C@H](OC3OC(C)C(OC4OCC(O)C(O)C4O)C(O)C3O)[C@@H]2O)C(O)C1O (stereo partly drawn) | – | – | 87.3% [at 9.25 µM] | 100% [at 9.25 µM] |
| N#Cc1c(Oc2ccc(F)c(NC(=O)Cc3cccc(C(F)(F)F)c3)c2)ccc2nc(NC(=O)C3CC3)sc12 | 1.46 µM (active) | 1.64 µM (active) | – | – |
| c1ccc(Cc2ncc3c(n2)CCNCC3)cc1 | inactive | inactive | – | – |
| C/C(=C\CO)CC/C=C(\C)C(=O)O[C@@H]1O[C@H](CO)[C@@H](O)[C@H](O)[C@H]1O | inactive | inactive | – | – |
| Cc1cc(CNC(=O)c2cc(C(=O)NCc3ccc(F)c(C)c3)ncn2)ccc1F | inactive | inactive | – | – |
| CC(C)(O)c1ccc2c(c1)C(O)C[C@H]1[C@](C)(C(=O)O)CCC[C@]21C (stereo partly drawn) | inactive | inactive | – | – |
| CC(C)CCNC(=O)[C@H](CC(C)C)NC(=O)[C@H]1O[C@@H]1C(=O)O | inactive | inactive | – | – |
| O=C(NCCN1CCOCC1)c1cc2c(Oc3ccc(NC(=O)C4(C(=O)Nc5ccc(F)cc5)CC4)cc3)ccnc2[nH]1 | 0.0259 µM (active) | 0.0411 µM (active) | – | – |
| Brc1ccc([C@H]2CN3CCSC3=N2)cc1 | inactive | inactive | – | – |
| COc1c(C)cnc(Cn2cc(C#CCC(C)(C)O)c3c(Cl)nc(N)nc32)c1C | 0.0116 µM (active) | 0.0206 µM (active) | – | – |
| O=C(/C=C/c1ccc(O)cc1)N[C@@H](Cc1ccc(O)cc1)C(=O)O | inactive | inactive | – | – |
| CC1CC[C@]2(C(=O)O)CC[C@]3(C(=O)O)C(=CCC4[C@@]5(C)CC[C@H](OC6OC(C)C(O)C(OC7OC(CO)C(O)C(O)C7O)C6O)C(C)(C)C5CC[C@]43C)C2C1C (stereo partly drawn) | inactive | inactive | – | – |
| OCC(CO)(CO)NCC(O)Cn1c2ccc(Cl)cc2c2cc(Cl)ccc21 (stereo not drawn) | 20.6 µM (active) | 11.6 µM (active) | – | – |
| O=C1NC2CCc3nc4ccccc4c(=O)n3C2=Nc2ccccc21 (stereo not drawn) | inactive | inactive | – | – |
| O=C(O)COCCN1CCN([C@H](c2ccccc2)c2ccc(Cl)cc2)CC1 | inactive | inactive | – | – |
| COc1cc(/C=C/C(=O)O[C@H]2[C@H](O)[C@@H](CO)O[C@@]2(CO)O[C@H]2O[C@H](COC(=O)c3ccc(O)cc3)[C@@H](O)[C@H](O)[C@H]2O)cc(OC)c1OC | inactive | inactive | – | – |
| COC(=O)c1ccc(=O)c2nc3/c(=C/O)c(O)cc(=O)c3[nH]c12 | inactive | inactive | – | – |
| COc1cc(C(=O)O)ccc1OC1OC(CO)C(O)C(O)C1O (stereo not drawn) | inactive | inactive | – | – |
| CC/C=C\CC1C(=O)C=CC1(CCCCC1CCC(=O)O1)OC(C)=O (stereo not drawn) | 12.8 µM (active) | 7.18 µM (active) | – | – |
| CC(C)=CC/C=C(\C)[C@H]1CC[C@]2(C)[C@@H]1[C@H](O)C[C@@H]1[C@@]3(C)CC[C@H](O)C(C)(C)[C@@H]3[C@@H](O[C@@H]3O[C@H](CO)[C@@H](O)[C@H](O)[C@H]3O)C[C@]12C | inactive | inactive | – | – |
| Cc1ccc(NS(=O)(=O)c2cc3c(cc2N[C@@H](C)CO)NC(=O)CC3)cc1C | 20.6 µM (active) | 20.6 µM (active) | – | – |
